The record followed here is PubChem BioAssay (Tox21).

The structures appear in SMILES notation. Records with an inconclusive call do not appear. A number with no mark means an inactive call. Activity calls are given as the source filed them. Unless noted, the call rests on the fitted dose curve; in most records, active means well fitted curve in the direction sought with a large enough effect in the repeat runs; inconclusive means weak or mixed curves; inactive means no such curve, though single readings can be large; an effect the other way counts as inactive or inconclusive.

Test [1] is described as follows: qHTS assay to identify small molecule antagonists of the thyroid receptor (TR) signaling pathway (AID 743065). Further: series mostly up to about 70 µM; nearly all actives have a fitted effect of over 55% in size. In outline:
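Antagonism measured as loss of luciferase signal in GH3 cells stably carrying a TRE-luciferase reporter, co-treated with compound and T3 (1 nM final) for 23.5 h at 37 C. Viability was read in the same well by CellTiter-Fluor.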
Background: In qHTS, concentration-response curves come from the screen itself.

The subject of test [2] is thyroid hormone receptor (rat, GH3 cells). Description: qHTS assay to identify small molecule agonists of the thyroid receptor (TR) signaling pathway (AID 743066; calls by dose curve).
Test [3] can be described thus: qHTS assay to identify small molecule antagonists of the estrogen receptor alpha (ER-alpha) signaling pathway - cell viability counter screen (AID 743074; calls by dose curve;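 further: HEK293 cells carrying ER-alpha-UAS-bla reporter stimulated with 17beta-estradiol; nearly all actives have a fitted effect of over 45% in size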).
Test [4] in a line: qHTS assay to identify small molecule antagonists of the estrogen receptor alpha (ER-alpha) signaling pathway using the BG1 cell line - cell viability counter screen (AID 743081).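 Further: compound given together with 17beta-estradiol as the ER stimulus; series mostly up to about 70 µM; nearly all actives have a fitted effect of over 45% in size.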
For test [5], the target named is Aromatase (Homo sapiens) (UniProt P11511). The experiment in a line: qHTS assay to identify aromatase inhibitors (AID 743083). Further: series mostly up to about 70 µM; nearly all actives have a fitted effect of over 55% in size.
Test [6] is described as follows: qHTS assay to identify aromatase inhibitors - cell viability counter screen (AID 743084).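 Further: cells stimulated with testosterone during compound exposure; nearly all actives have a fitted effect of over 55% in size.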
The nature of test [7]: qHTS assay to identify small molecule that activate the aryl hydrocarbon receptor (AhR) signaling pathway - cell viability counter screen (AID 743086). Further: series mostly up to about 70 µM; nearly all actives have a fitted effect of over 45% in size. An outline of the steps: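 Cytotoxicity counter screen: CellTiter-Fluor signal (30 min, 37 C) in 4000 HepG2 cells/well carrying the DRE-luciferase reporter, following 24 h compound exposure at 37 C.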
Test [8] deals with Peroxisome proliferator-activated receptor gamma (Homo sapiens) (UniProt P37231). Description: qHTS assay to identify small molecule agonists of the peroxisome proliferator-activated receptor gamma (PPARg) signaling pathway (AID 743094; active means well fitted activation curve with a large enough effect in the signal ratio in the repeat runs, not every such curve was filed as active; the % refers to the signal ratio). An outline of the steps:
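GeneBLAzer PPARg UAS-bla HEK293H cells were plated, rested 5 h, then exposed to compounds for 17 h at 37C. Beta-lactamase activity was read by LiveBLAzer B/G FRET substrate fluorescence after 1 h at room temperature.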

Test [9] has the same target. The experiment in a line: qHTS assay to identify small molecule antagonists of the peroxisome proliferator-activated receptor gamma (PPARg) signaling pathway (AID 743191; calls by dose curve; further: series mostly up to about 63 µM; nearly all actives have a fitted effect of over 30% in size). An outline of the steps: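 Beta-lactamase reporter under UAS control in HEK293H PPARg-bla cells; compound treatment 17 h at 37C. Read-out: fluorescence intensity after 1 h room-temperature incubation with LiveBLAzer B/G FRET substrate.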

The nature of test [10]: qHTS assay to identify small molecule antagonists of the peroxisome proliferator-activated receptor gamma (PPARg) signaling pathway - cell viability counter screen (AID 743194). Further: nearly all actives have a fitted effect of over 55% in size. In outline:
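Viability was measured as CellTiter-Glo luminescence in GeneBLAzer PPARg UAS-bla HEK293H cells. These cells had been exposed 17 h at 37 C to compounds together with rosiglitazone at 50 nM final, with the beta-lactamase readout taken in the same wells.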

A short description of test [11]: qHTS assay for small molecule agonists of the antioxidant response element (ARE) signaling pathway - cell viability counter screen (AID 743203; calls by dose curve; further: nearly all actives have a fitted effect of over 55% in size). An outline of the steps:
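ARE-bla HepG2 cells were plated, rested 5 h at 37C/5% CO2, then exposed to compounds in DMSO for 16 h. Viability was read as CellTiter-Glo luminescence after 30 min at room temperature, in the same wells as the ARE screen.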

Test [12] is described as follows: qHTS assay for small molecule activators of the heat shock response signaling pathway - cell viability counter screen (AID 743209). Further: nearly all actives have a fitted effect of over 50% in size. An outline of the steps:
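HSE-bla HeLa cells plated overnight, then exposed to Tox21 compounds (23 nL in DMSO) for 5 h at 37 C. After the bla reporter read, CellTiter-Glo was added in the same wells and luminescence read after 30 min at room temperature.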

Test [13] can be described thus: qHTS assay for small molecule activators of the heat shock response signaling pathway (AID 743210; active means well fitted activation curve with a large enough effect in the signal ratio in the repeat runs, with a control signal flat, not every such curve was filed as active; the % refers to the signal ratio;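 further: HeLa cells with beta-lactamase reporter driven by heat shock elements; series mostly up to about 63 µM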). An outline of the steps:
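HeLa HSE-bla cells, overnight plating; cpd in DMSO 5 h, 37 C; LiveBLAzer B/G FRET substrate 2.5 h RT; fluorescence intensity read.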

Test [14] concerns the target Estrogen receptor (Homo sapiens) (UniProt P03372). The experiment in a line: qHTS assay to identify small molecule antagonists of the estrogen receptor alpha (ER-alpha) signaling pathway (AID 743069; active means well fitted curve in the direction sought with a large enough effect in the signal ratio in the repeat runs, not every such curve was filed as active; the % refers to the signal ratio). In outline: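 ER-alpha-UAS-bla GripTite HEK293 line; 2% charcoal-stripped FBS overnight; plated, 4 hr 37C/5% CO2; cpd in DMSO + 17beta-estradiol, 18 hr 37C; LiveBLAzer B/G FRET substrate 2 hr RT; fluorescence intensity.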

Test [15] has the same target. Description: qHTS assay to identify small molecule agonists of the estrogen receptor alpha (ER-alpha) signaling pathway (AID 743075; calls by dose curve;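 further: HEK293 GripTite cells with ER-alpha and UAS-driven beta-lactamase reporter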).
The target is the same in test [16]. Description: qHTS assay to identify small molecule agonists of the estrogen receptor alpha (ER-alpha) signaling pathway using the BG1 cell line (AID 743079). Further: nearly all actives have a fitted effect of over 20% in size. Further: potency means the concentration at half of the fitted maximal effect.
For test [17], the target named is Aryl hydrocarbon receptor (Homo sapiens) (UniProt P35869). Description: qHTS assay to identify small molecule that activate the aryl hydrocarbon receptor (AhR) signaling pathway (AID 743085).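 Further: HG2L7.5c1 human HepG2 liver cells with stably integrated DRE-driven firefly reporter; series mostly up to about 70 µM; nearly all actives have a fitted effect of over 15% in size.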 In outline:
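Luminescence read-out: ONE-Glo reagent, 30 min at room temperature, in HG2L7.5c1 HepG2 reporter cells treated 24 h at 37C. Viability was measured beforehand by CellTiter-Fluor fluorescence after 30 min at 37C.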

A short description of test [18]: qHTS assay to identify small molecule antagonists of the estrogen receptor alpha (ER-alpha) signaling pathway using the BG1 cell line (AID 743080; calls by dose curve;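 further: BG1 cells stimulated with 17beta-estradiol alongside compound; series mostly up to about 70 µM; nearly all actives have a fitted effect of over 25% in size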). An outline of the steps:
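BG1-Luc-4E2 cells (endogenous full-length ER-alpha, 4xERE luciferase) hormone-starved 5 days in charcoal-stripped FBS, plated 4,000/well for 24 h, then compound plus 17beta-estradiol for 21.5 h at 37 C; ONE-Glo luminescence read.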

Chain of Estrogen receptor (Homo sapiens) (P03372 whole entry, looked up): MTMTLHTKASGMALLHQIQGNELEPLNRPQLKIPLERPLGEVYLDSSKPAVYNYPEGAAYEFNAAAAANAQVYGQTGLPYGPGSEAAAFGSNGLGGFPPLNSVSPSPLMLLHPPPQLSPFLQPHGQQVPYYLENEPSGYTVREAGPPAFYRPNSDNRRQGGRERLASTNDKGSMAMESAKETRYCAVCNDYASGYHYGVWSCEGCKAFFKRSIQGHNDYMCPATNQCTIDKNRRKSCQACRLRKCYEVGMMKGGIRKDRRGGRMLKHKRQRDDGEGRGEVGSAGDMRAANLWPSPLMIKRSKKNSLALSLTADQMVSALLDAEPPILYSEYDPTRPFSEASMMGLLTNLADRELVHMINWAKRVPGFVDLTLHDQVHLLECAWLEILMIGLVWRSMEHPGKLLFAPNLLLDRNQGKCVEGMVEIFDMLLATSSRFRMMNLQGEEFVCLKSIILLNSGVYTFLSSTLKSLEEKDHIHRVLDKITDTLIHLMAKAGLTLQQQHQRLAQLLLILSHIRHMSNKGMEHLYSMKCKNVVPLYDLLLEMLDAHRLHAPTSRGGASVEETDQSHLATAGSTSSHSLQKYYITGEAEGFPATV
Chain of Peroxisome proliferator-activated receptor gamma (Homo sapiens) (P37231 whole entry, looked up): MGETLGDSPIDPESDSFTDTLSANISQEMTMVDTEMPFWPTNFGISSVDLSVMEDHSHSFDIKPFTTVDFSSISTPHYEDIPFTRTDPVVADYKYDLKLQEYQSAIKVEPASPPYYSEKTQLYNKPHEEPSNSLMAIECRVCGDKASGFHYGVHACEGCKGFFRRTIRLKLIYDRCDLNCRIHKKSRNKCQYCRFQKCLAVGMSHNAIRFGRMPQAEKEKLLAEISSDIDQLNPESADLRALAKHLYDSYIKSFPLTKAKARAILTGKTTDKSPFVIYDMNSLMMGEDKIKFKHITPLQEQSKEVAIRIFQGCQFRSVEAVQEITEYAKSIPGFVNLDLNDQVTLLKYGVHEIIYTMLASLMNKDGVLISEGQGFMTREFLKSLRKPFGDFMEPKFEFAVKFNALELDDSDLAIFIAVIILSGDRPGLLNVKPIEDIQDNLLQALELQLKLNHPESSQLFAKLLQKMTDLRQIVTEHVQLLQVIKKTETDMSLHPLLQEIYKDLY
Chain of Aryl hydrocarbon receptor (Homo sapiens) (P35869 whole entry, looked up): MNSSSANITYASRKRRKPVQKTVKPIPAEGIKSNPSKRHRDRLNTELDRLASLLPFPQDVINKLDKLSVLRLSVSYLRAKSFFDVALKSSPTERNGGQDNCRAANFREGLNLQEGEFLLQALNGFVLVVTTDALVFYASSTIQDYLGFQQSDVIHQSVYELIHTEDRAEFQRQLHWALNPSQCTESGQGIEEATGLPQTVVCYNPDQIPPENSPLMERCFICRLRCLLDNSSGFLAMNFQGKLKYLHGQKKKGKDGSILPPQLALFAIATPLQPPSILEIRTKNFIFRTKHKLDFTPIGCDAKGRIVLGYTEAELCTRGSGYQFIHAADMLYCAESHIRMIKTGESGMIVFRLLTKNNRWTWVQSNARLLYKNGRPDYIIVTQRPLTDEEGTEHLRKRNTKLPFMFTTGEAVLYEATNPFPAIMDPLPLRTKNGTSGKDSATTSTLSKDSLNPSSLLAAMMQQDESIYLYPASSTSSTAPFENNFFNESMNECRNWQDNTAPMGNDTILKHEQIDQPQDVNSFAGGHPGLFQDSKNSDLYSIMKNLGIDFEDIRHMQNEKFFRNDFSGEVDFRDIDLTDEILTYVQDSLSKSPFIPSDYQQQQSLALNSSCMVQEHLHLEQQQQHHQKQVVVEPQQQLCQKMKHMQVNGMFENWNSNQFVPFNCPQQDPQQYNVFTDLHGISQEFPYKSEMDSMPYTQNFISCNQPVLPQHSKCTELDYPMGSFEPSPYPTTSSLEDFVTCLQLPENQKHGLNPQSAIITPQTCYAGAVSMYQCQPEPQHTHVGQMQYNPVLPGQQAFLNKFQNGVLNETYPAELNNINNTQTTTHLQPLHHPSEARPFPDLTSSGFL
Chain of Aromatase (Homo sapiens) (P11511 whole entry, looked up): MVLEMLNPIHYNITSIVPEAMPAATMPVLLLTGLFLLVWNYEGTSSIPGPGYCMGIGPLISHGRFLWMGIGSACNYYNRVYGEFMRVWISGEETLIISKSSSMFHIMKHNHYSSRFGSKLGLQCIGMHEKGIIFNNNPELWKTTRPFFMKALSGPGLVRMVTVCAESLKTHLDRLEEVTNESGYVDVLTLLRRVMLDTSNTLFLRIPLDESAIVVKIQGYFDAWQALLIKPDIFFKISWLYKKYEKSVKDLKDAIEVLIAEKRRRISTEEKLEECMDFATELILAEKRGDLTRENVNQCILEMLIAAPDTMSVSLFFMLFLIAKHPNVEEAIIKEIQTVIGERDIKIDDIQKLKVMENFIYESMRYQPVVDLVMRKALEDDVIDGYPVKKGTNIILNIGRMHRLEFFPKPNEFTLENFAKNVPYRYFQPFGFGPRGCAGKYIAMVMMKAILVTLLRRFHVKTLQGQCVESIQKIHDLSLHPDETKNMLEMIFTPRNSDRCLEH

Consider `Nc1ccc(S(=O)(=O)NCc2ccccc2)cc1`, for which the Potency entry in test [1], in [2], in test [3], in test [4], in test [5] and in test [6] was “inactive” each time. Further, the Potency result in [7], in test [9], in [10], in test [11], in test [12] and in test [13] was “inactive” each time. In test [8], the result was inactive.
In the case of `C=CC(=O)NC(C)C`, the Potency result in test [1], in [2], in test [14], in test [3], in test [15] and in [16] was “inactive” in each case. Also, the Potency result in [4], in [5], in test [6], in test [17], in test [7] and in test [9] was “inactive” in each case. The Potency result in test [10], in [11], in test [12] and in test [13] was “inactive” throughout. The compound was classed as inactive in test [8].
On to `CCN(CC)C(=O)/C(C#N)=C/c1cc(O)c(O)c([N+](=O)[O-])c1`, for which the Potency result in test [1], in test [2], in [14], in test [3], in [15] and in test [16] was “inactive” throughout. The Potency entry in test [18], in test [4], in test [5], in [17], in test [7] and in test [9] was “inactive” in each case. For the same compound, the Potency entry in test [10], in test [11] and in test [12] was “inactive” in each case.
In the case of `N[C@@H](Cc1cc(I)c(O)c(I)c1)C(=O)O`, the Potency result in test [1], in [2], in test [14], in [15], in test [16] and in test [18] was “inactive” throughout. Moreover, the Potency result in test [5], in test [6], in test [17], in test [7], in test [10] and in [11] was “inactive” throughout. The Potency entry in [12] and in test [13] was “inactive” in each case. Moreover, the compound was called inactive in test [8].
For the compound `CS(=O)(=O)c1ccc([C@@H](C[C@H]2CCC(=O)C2)C(=O)Nc2cnccn2)cc1Cl`, the Potency result in test [1], in [2], in [3], in [15], in test [16] and in test [18] was “inactive” each time. Also, the Potency entry in test [4], in [5], in [17], in test [7], in [10] and in test [11] was “inactive” throughout. In [12], the Potency entry is “inactive”. Moreover, in [8], the call was inactive.
With `CC1CCCC(=O)C1=O` (stereo not given), the Potency entry in [1], in test [2], in test [14], in [3], in test [15] and in test [16] was “inactive” in each case. The Potency entry in test [4], in test [5], in test [6], in test [17], in test [7] and in test [9] was “inactive” each time. In addition, the Potency result in [10], in test [11], in [12] and in test [13] was “inactive” in each case.
As to `COc1ccc(C2C(=O)c3ccccc3C2=O)cc1`, the Potency result in [1], in test [2], in test [14], in test [3], in [15] and in [4] was “inactive” throughout. The Potency entry in test [5], in [6], in test [17], in test [7], in test [9] and in test [12] was “inactive” each time. Also, the Potency entry in test [13] is “inactive”. In addition, the Potency in test [16] was 23.7 µM (active). Besides, in test [8], the outcome was inactive.
For the compound `COc1cc(OC)c2ccc(=O)oc2c1`, the Potency result in test [1], in [2], in [14], in test [3], in test [15] and in test [16] was “inactive” in each case. The Potency result in [18], in test [5], in [6], in [17], in [7] and in test [10] was “inactive” in each case. The Potency entry in [11], in [12] and in [13] was “inactive” throughout.
